Only some compounds are listed: those with a hit (about 4.1% of all), similar ones and a draw of the others.
DAX1 inh-1 – DAX1 (NR0B1) inhibitors, primary screen, cell-based, HEK293, Gal4-DAX1, luciferase luminescence; HEK293 Gal4-DAX1 luciferase reporter; inhibition, % at 6.75 µM; 0.99% of 340,000 active;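 active means inhibition above the mean over all tested compounds plus 3 SD, cut at about 4.2% in these data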;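 further: 0% = DAX1-transfected cells with DMSO and 100% = empty-vector control cells with DMSO; inhibition shows as a rise in luminescence from relieved DAX1 repression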
Target sequence (P51843 207-470 limits assumed): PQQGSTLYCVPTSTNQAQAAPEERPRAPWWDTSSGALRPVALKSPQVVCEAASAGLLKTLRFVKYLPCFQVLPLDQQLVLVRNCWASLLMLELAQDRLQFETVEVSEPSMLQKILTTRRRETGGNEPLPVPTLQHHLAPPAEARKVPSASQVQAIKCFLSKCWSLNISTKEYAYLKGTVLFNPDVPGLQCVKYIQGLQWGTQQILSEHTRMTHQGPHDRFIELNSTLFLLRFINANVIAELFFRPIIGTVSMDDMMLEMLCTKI
hcDAF12 agonist – H. contortus DAF-12 nuclear receptor activators, primary screen, cell-based, luminescence, HEK293, lit1-tk-luc reporter; 1.4% of 370,000 active; AID 652067, 2013; activation, % at 6.8 µM; HEK293 hcDAF-12 lit1-tk-luc reporter; 0% DMSO, 100% Δ7-dafachronic acid;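 active means activation above the mean of all tested compounds plus 3 SD, cut at about 5.5% in these data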;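 further: 100% = response to 3 µM Δ7-dafachronic acid high control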
hgDAF12 agonist – H. glycines DAF-12 receptor agonists, primary screen, cell-based, luminescence, HEK293, GAL4 fusion, UAS-luciferase. 1.8% of 370,000 active. HEK293 GAL4-hgDAF12 UAS-luciferase reporter, agonist luminescence; normalized to butyrate control. activation, % at 6.8 µM. Nuclear hormone receptor DAF-12 (Heterodera glycines), GAL4 fusion;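 active means activation above a cutoff set at the mean of all screened compounds plus 3 SD, cut at about 10% in these data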;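 further: 0% = DMSO wells and 100% = sodium butyrate wells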
ssDAF12 agonist – S. stercoralis DAF-12 nuclear receptor activators, primary screen, cell-based, luminescence, HEK293, GRIP1 co-expression, lit1-tk-luc | Nuclear hormone receptor DAF-12 (Strongyloides stercoralis) | HEK293 ssDAF-12/GRIP1 lit1-tk-luc reporter; % of 3 µM dafachronic acid response | activation, % at 6.8 µM | 1% of 370,000 active;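 active means activation above the mean over all tested compounds plus 3 SD, cut at about 0.9% in these data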;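 further: 0% = DMSO-only wells and 100% = 3 µM delta7-dafachronic acid wells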
DAX1 inh-2 – DAX1 (NR0B1) inhibitors on StAR promoter, primary screen, cell-based, luminescence, SF-1 (NR5A1), full-length DAX-1. inhibition, % at 6.8 µM. HEK293T StAR-luciferase reporter, SF-1/DAX-1 repression relief. 1.1% of 370,000 active;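 active means inhibition above the mean over all tested compounds plus 3 SD, cut at about 3.6% in these data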;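 further: 0% = DAX-1 cells with DMSO and 100% = cells lacking DAX-1 with DMSO; higher inhibition means more luminescence from relief of DAX-1 repression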
LXR ag – LXR agonists, Gal4 luciferase reporter, confirmation, counter-screen for hcDAF-12 agonist project, cell-based, luminescence, HEK293, H. contortus campaign. AID 743027, 2013. HEK293 Gal4-LXR tk-luc reporter, 24 h; normalized: DMSO 0%, positive control 100%. activation, % at 6.8 µM. shares compounds with hcDAF12 agonist. 3,400 tested, under 10 active;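 active means mean percent activation of the reporter above a cutoff set as the average over tested compounds plus their standard deviation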
hcDAF12 conf – H. contortus DAF-12 receptor agonists, confirmation, cell-based, luminescence, HEK293, lit1-tk-luc, triplicate; 61% of 3,400 active; HEK293 hcDAF-12 lit1-tk-luc reporter; % of Δ7-dafachronic acid response; activation, % at 6.8 µM; AID 743032, 2013; shares compounds with hcDAF12 agonist;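 active means mean activation across triplicate tests above the threshold derived from the earlier primary screen, cut at about 5.5% in these data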;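 further: 0% = DMSO only wells and 100% = 3 µM Δ7-dafachronic acid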
hgDAF12 ag – H. glycines DAF-12 receptor agonists, confirmation, cell-based, luminescence, HEK293, GAL4-LBD fusion; shares compounds with hgDAF12 agonist; HEK293 GAL4-hgDAF12 luciferase reporter, agonist mode; percent of butyrate response; activation, % at 6.8 µM; 80% of 3,300 active;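 active means mean activation over triplicate wells above the hit cutoff derived from the earlier primary screen, cut at about 11% in these data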;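 further: 0% = DMSO low control and 100% = 2 mM sodium butyrate high control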
LXR ag 2 – LXR agonists, Gal4 luciferase reporter, confirmation, counter-screen for hgDAF-12 agonist project, cell-based, luminescence, HEK293, H. glycines campaign | 3,300 tested, under 10 active | shares compounds with hgDAF12 agonist | AID 743051, 2013 | activation, % at 6.8 µM | 24 h;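 active means mean activation of the triplicate above a set limit carried over from the primary screen, none filed active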
* marks the source's active call; other numbers are inactive results; . = no result given.

SMILES	DAX1 inh-1	hcDAF12 agonist	hgDAF12 agonist	ssDAF12 agonist	DAX1 inh-2	LXR ag	hcDAF12 conf	hgDAF12 ag	LXR ag 2
CN(CCOC(=O)CSc1ccccc1)C1CN(Cc2cn(Cc3ccccc3F)nn2)S(=O)(=O)C1 (configuration not stated)	.	2	1	-1	0	.	.	.	.
CC(C)CCn1nnnc1CN1CCN(C(c2ccccc2)c2ccccc2)CC1	0	0	-2	-1	-1	.	.	.	.
O=C(c1cccs1)N1CCCC(c2nc3c(nnn3Cc3c(Cl)cccc3Cl)c(=O)[nH]2)C1 (configuration not stated)	-2	2	-1	-1	0	.	.	.	.
Cc1ccc(NC(=O)Cn2ncc(Cl)c(Cl)c2=O)cc1S(=O)(=O)N1CCCCC1	-1	-2	-3	-1	-1	.	.	.	.
CCc1ccc(-c2cnc3ccccc3n2)cc1NC(=O)CNC(=O)c1ccccc1	1	13*	19*	1.1*	3	2	6.6*	9	1
O=C(N/N=C/c1c[nH]c2ccccc12)c1ccc2c(c1)OCCO2	3	13*	18*	1.7*	1	1	7.0*	23*	1
C/C(=N/Nc1ncc(Br)cn1)c1ccc([N+](=O)[O-])cc1	3	1	2	-1	0	.	.	.	.
Cc1cc2nc(/C=C/c3nc4cc(C)c(C)cc4[nH]3)[nH]c2cc1C	0	0	0	0	0	.	.	.	.
C[C@H](c1ccccc1)N1C[C@H](COCc2ccccc2)Oc2cc(N3CC[C@H](N(C)C)C3)ccc2S1(=O)=O	.	1	4	-2	2	.	.	.	.
CC(C)(C)c1ccc2c(c1)C(=O)c1ccccc1C2=O	4	11*	20*	0	4.4*	1	4	13*	1
O=[N+]([O-])c1ccccc1COc1ccc(Cl)c2cccnc12	4.8*	9.1*	15*	0	3	2	7.8*	16*	1
COc1ccc(/C=C2\SC(=O)N(CC(=O)Nc3ccc(O)cc3)C2=O)cc1OC	0	-2	-3	-1	0	.	.	.	.
Cc1ccc(Nc2n[nH]c(C)c2[N+](=O)[O-])cc1C	4	11*	19*	1.0*	4.4*	2	6.3*	22*	1
COc1ccc(CN(Cc2cccn2C)C(=O)c2cc3cc(OC)ccc3[nH]2)cc1	0	-3	2	-2	0	.	.	.	.
Nc1nc(Nc2ccc(Cl)cc2)nc2ccccc12	-1	14*	14*	2.5*	2	2	12*	22*	1
COc1ccccc1NC(CC(=O)c1ccccc1)C(=O)OCC(=O)c1ccc(C)cc1 (configuration not stated)	3	8.5*	14*	0	3	2	15*	16*	1
O=C(Nc1ncccc1Cl)c1cc2ccccc2o1	2	7.3*	16*	1	2	1	6.2*	18*	1
CC[n+]1c(/C=C/c2ccc(OC)c(OC)c2)ccc2ccccc21	4.4*	9.3*	17*	1.1*	3	1	9.7*	18*	1
O=C(CSc1nnc(CCCOc2ccc(Cl)cc2Cl)o1)Nc1ccc(C(=O)O)cc1	-1	-2	-2	1	0	.	.	.	.
Cc1nn(-c2ccc3ccccc3c2)c(=O)c2ccccc12	2	12*	16*	1.7*	2	1	8.5*	15*	1
CCn1nnnc1SCC(=O)Nc1ccc(OC)cc1	3	2	1	0	0	.	.	.	.
O=C(COC(=O)COc1ccccc1[N+](=O)[O-])Nc1ccc2c(c1)OCO2	-1	1	-2	-1	0	.	.	.	.
Brc1ccc(Nc2nc(-c3cccnc3)cs2)cc1	3	8.0*	23*	1	2	1	11*	13*	0
Nc1cccn2c(-c3ccc(Cl)cc3)cnc12	2	7.4*	16*	1	3	1	10*	18*	1
Brc1ccccc1/C=N/Nc1ccc2ccccc2n1	2	11*	25*	2.5*	3	2	13*	22*	1
SMILES	DAX1 inh-1	hcDAF12 agonist	hgDAF12 agonist	ssDAF12 agonist	DAX1 inh-2	LXR ag	hcDAF12 conf	hgDAF12 ag	LXR ag 2
Cc1cccc(C(=O)Nc2ccc3ccccc3c2)c1	6.8*	7.0*	14*	1	3	2	6.5*	23*	1
CCC[C@H]1[C@@H](NC(=O)c2ccc(OC)cc2)CC[C@@]23CCCN2C(=O)CCC[C@@H]13	.	0	-2	-2	.	.	.	.	.
N/C(=N\OC(=O)c1cccs1)c1ccccc1	2	7.4*	16*	2.3*	1	1	3	15*	1
COc1ccc(Oc2cnn(-c3ccccc3)c(=O)c2Br)cc1	-1	-1	56*	-1	-2	.	.	1	0
COc1ccc(CC2(CO)CCN(Cc3cnn(-c4ccccc4)c3)CC2)cc1	-1	-2	-4	-2	-1	.	.	.	.
CSc1cc(SC)ncn1	1	-1	0	0	0	.	.	.	.
CCOc1cc(S(=O)(=O)NCCc2ccc(OC)c(OC)c2)c(OCC)cc1-n1cnnn1	-1	-2	-2	-2	0	.	.	.	.
CN(C)C=Nc1ccc2nn(-c3ccccc3)nc2c1	3	6.7*	15*	1.2*	4.4*	2	8.2*	22*	1
Cc1occc1C(=O)N/N=C/c1ccc(OCc2ccccc2)cc1	3	4	8	-1	1	.	.	.	.
